Drawing on PubChem BioAssay (NCI), this text covers growth for six compounds.

About 83,000 compounds went through this panel and 20% of them were active in at least one assay; those are over-represented in the sample as a whole.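 The endpoint reported here, percent growth, reads 100 for growth as untreated, 0 for no net growth and -100 for all cells dead.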 Calls of active or inactive are those of the source. The calls were made as follows: active = growth percent below 10; inactive = the rest.

For this assay, the system named is HL-60(TB) leukemia. As to the kind of experiment: NCI-60 one-dose screen, 48 h (100 = growth as untreated, 0 = no growth, -100 = all killed). The settings on record: 10 µM unless noted.
As to `COc1ccc(-c2cc(-c3cc(OC)ccc3OC)[nH]c(=O)c2C#N)cc1`, the growth was 18.1% (inactive).
Under `CCOC(=O)c1c2ncccc2n2c(=O)n(-c3ccccc3C)nnc12` stands 56.9% (inactive); under `O=C(/C=C/c1ccccc1)c1ccc(Nc2nc(NCCO)nc(Nc3ccc(Cl)cc3)n2)cc1`, 101% (inactive).
The same measure for `CN(C)CCCOc1ccc(OCCCN(C)C)c2c1C(=O)c1ccccc1C2=O`: 5.97% (active).
Under `Cc1[nH]n(C(=O)c2ccncc2)c(=O)c1N=Nc1ccc(F)c(Cl)c1` stands 36.5% (inactive); under `COc1ccc(C(=O)C(=O)c2ccccc2)cc1`, 94.2% (inactive).
